# Compound activity from PubChem BioAssay.
# ROC1-CUL1 inh – inhibitors of human ROC1-CUL1 ubiquitin ligase activity | hit rate 0.6% among 140,000 | in vitro K48 di-Ub FRET, acceptor:donor ratio, 45 min | inhibition, % at 10 µM | P62877+Q13616; in the data active means inhibition above about 25%
# Target sequence (P62877 whole entry, looked up): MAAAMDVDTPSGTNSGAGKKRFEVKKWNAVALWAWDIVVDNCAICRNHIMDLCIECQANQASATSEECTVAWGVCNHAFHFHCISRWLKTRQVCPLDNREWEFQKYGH
# Target sequence (Q13616 whole entry, looked up): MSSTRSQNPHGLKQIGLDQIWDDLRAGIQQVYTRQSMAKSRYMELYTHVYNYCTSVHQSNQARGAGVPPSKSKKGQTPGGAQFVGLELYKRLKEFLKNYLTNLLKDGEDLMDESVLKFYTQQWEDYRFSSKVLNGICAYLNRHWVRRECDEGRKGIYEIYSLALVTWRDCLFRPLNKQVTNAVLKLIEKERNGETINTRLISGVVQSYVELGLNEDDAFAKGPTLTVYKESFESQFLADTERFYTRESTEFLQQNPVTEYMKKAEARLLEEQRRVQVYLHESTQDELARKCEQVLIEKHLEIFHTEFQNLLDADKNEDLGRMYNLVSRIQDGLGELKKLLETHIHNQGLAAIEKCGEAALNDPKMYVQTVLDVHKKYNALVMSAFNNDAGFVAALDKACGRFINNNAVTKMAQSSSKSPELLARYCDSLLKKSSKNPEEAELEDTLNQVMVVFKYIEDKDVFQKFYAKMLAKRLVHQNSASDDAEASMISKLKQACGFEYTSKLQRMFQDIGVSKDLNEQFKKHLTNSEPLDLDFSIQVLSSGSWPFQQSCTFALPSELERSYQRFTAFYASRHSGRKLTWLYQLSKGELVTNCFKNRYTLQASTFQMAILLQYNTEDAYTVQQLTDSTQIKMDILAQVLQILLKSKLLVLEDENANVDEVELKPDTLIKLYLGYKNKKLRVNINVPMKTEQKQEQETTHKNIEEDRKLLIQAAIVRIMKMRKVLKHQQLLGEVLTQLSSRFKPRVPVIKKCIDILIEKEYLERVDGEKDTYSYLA
# Numbers stand for hits; i = inactive. The full list was thinned out, with hits kept by preference.
SMILES,ROC1-CUL1 inh
CCCOc1ccc(CN2C(=O)NC(=O)/C(=C\c3cc(Br)c(OCC(=O)O)c(OC)c3)C2=O)cc1OC,i
O=C(CN1CCN(c2cccc(Cl)c2)CC1)Nc1ccc(SCc2ccc(Cl)cc2Cl)cc1,i
Cc1cccc(NC(=O)CCn2nc(C)c3c(C)n(-c4ccccc4)nc3c2=O)c1C,i
CC(C)c1nn2c(N)c(C=C3C=C(Br)C=CC3=O)c(=O)nc2s1,i
O=C(CCCc1ccccc1)Nc1ccc(Cl)cc1,i
O=C(Oc1cccc2c1Oc1nc3ccccc3nc1O2)c1ccccc1[N+](=O)[O-],i
Cn1c2cccc3cccc(c32)[n+]2nc3c(cc12)c1cccc2cccc3c21,95
COc1cc(/C=C2\C(=O)N(c3ccc(S(N)(=O)=O)cc3)N=C2C(F)(F)F)ccc1OCC(C)C,35
COc1ccc(CNS(=O)(=O)Cc2ccccc2Cl)cc1,i
CCC(C)NC(=O)c1ccccc1NC(=O)c1ccncc1 (stereo not given),i
Cn1ncc(Br)c1C(=O)Oc1cccc(/C=N/NC(=O)CSc2ccccn2)c1,i
c1ccc(-c2cc3ccccn3c3cccc2-3)cc1,93.1
Cc1nonc1N(Cc1ccc(Cl)cc1Cl)S(=O)(=O)c1ccccc1,i
Cc1ccc(Cn2nnc3c2C(=O)c2ccccc2C3=O)cc1,65
O=C(O)c1cccc2c1-c1ccccc1C2=O,i
CCOc1ccc(C(=O)N2CCN(c3ccc(OC)cc3)CC2)cc1,i
COc1ccc(CCNC(=O)CSc2nnc(CSc3nc4ccccc4s3)n2C)cc1OC,i
CCOc1cc(/C=C2\C(=O)NC(=S)N(c3ccc(Br)cc3)C2=O)cc(Br)c1O,i
Cc1ccc(/C=C\c2ccc3ccccc3c2)cc1,i
O=C(O)c1ccc(-c2ccc(/C=C3\SC(=O)N(Cc4ccccc4)C3=O)o2)cc1Cl,93
CC(CNC(=O)/C=C/c1cccc(Cl)c1)NC(=O)/C=C/c1cccc(Cl)c1 (stereo not given),i
Nc1nc(N)c2cc(C(F)(F)F)ccc2n1,i
COc1ccc(-c2csc3nc(SC)[nH]c(=O)c23)cc1,i
CCCOC(=O)c1cccc(-c2ccc(/C=C3\C(=O)N(c4ccc(S(N)(=O)=O)cc4)N=C3C(F)(F)F)o2)c1,i
O=C(O)c1ccc(-c2ccc(/C=C3\SC(=O)N(Cc4ccc(F)cc4)C3=O)o2)cc1Cl,91.8
SMILES,ROC1-CUL1 inh
Cc1ccc(OCC(=O)N/N=C/c2c(C)nn(-c3ccccc3)c2Cl)c(Br)c1,i
CCC(C)N1C(=O)S/C(=C/c2ccccc2Br)C1=O (stereo not given),i
O=[N+]([O-])c1ccc(S(=O)(=O)c2cccc(C(F)(F)F)c2)nc1,i
O=c1[nH]c(-c2cccc(Cl)c2Cl)nc2sc3c(c12)CCCCCC3,i
COc1ccc(C(=O)CSc2nc(-c3ccccc3)c(-c3ccccc3)[nH]2)cc1,i
CCN(CC)c1ccc(/C=C2\SC(=S)N(N)C2=O)cc1,55
Cc1ccc(N2NC(=O)/C(=C/c3cc4c(cc3Cl)OCO4)C2=O)cc1C,64.5
CCOc1cc(/C=C2\C(=O)NN(c3ccc(Cl)cc3)C2=O)c(Br)c(Br)c1O,73.2
CCOC(=O)c1cc(-c2ccc([N+](=O)[O-])cc2)n(NC(=O)COc2ccccc2C)c1C,i
COc1cc2c(cc1OC)C1=C(c3ccccc3)C(=O)C(c3ccccc3)C(=O)N1CC2 (stereo not given),i
CCCC(=O)NC(=S)Nc1ccc(C(=O)OC)cc1,i
COc1cc(CN2CC[C@@H](N3CCCCCC3)[C@H](O)C2)cc(Cl)c1OC,i
CCSC(=O)Nc1nc(Sc2ncc(C(F)(F)F)cc2Cl)n[nH]1,i
O=C1NN(c2ccccc2)C(=O)/C1=C/c1ccc(OCc2ccccc2)cc1,i
Clc1ccc(CNc2ccc(N3CCN(Cc4ccccc4)CC3)cc2)cc1,i
C(=C1Sc2ccccc2S1)c1ccco1,57.3
CCN=C1CC=CC=C(C(=O)/C=C/c2ccccc2Br)C1=O,36
CCCCCCOc1ccccc1/C=C1\C(=O)N(c2ccc([N+](=O)[O-])cc2)N=C1c1ccccc1,i
CC12CCC(C(=O)Nc3nc4ccc(Br)cc4s3)(CC1=O)C2(C)C (stereo not given),i
CN=C1CC=CC=C(C(=O)/C=C/c2cccc(Oc3ccccc3)c2)C1=O,104.3
CNC(=O)C(C)N(c1cc(Cl)ccc1C)S(C)(=O)=O (stereo not given),i
CCCCC(=O)Nc1cc2nn(-c3ccccc3)nc2cc1Cl,i
O=C(CSc1ccc(Cl)cc1)Nc1ccc(N2CCN(C(=O)c3cccs3)CC2)cc1,i
O=C(CSc1nc2[nH]ncc2c(=O)n1-c1ccccc1)Nc1nc(-c2ccccc2)ns1,i
Cc1ccc(/C=C2/C(=O)N(C)C(=S)N2C)cc1,i
SMILES,ROC1-CUL1 inh
COc1ccc(/C=C2/C(=O)NN(c3ccc(I)cc3)C2=O)cc1,i
CCOC(=O)C1CCN(C(=O)c2cn(C(C)C)cc(C(=O)NCC3CCCCC3)c2=O)CC1,i
CCc1cccc(C)c1NC(=O)CCn1nc(C)c2c(C)n(-c3ccccc3)nc2c1=O,i
C#CCOc1ccc(/C=C2/C(=O)N(c3ccc(C)cc3)N=C2C)cc1OCC,i
CCOC(=O)CCCCC(=O)C1NC(=O)N=C1CSc1nnc(C)c(=O)[nH]1 (stereo not given),i
O=C1C(=Cc2ccc(-c3cc(Cl)ccc3Cl)o2)C(=O)N(c2ccccc2)C(=S)N1c1ccccc1,i
COc1ccc(/C=C/C(=O)Oc2cccc(/C=N/NC(=O)c3cc(OC)c(OC)c(OC)c3)c2)cc1,i
O=C(O)c1sccc1-c1ccsc1C(=O)O,i
O=C1N(Cc2cccc(F)c2F)CCCC1(O)CNC1CCC1 (stereo not given),i
O=C1/C(=C\c2ccc(-c3ccc(Cl)c(Cl)c3)o2)SC(=Nc2ccccc2)N1Cc1ccco1,i
CCC(COC)Nc1ccc(-c2nc(Cc3ccccc3)no2)cn1 (stereo not given),i
CC(C)c1ccc2c(c1)C(N1CCN(C)CC1)Cc1cc(F)ccc1S2 (stereo not given),i
c1ccc(-n2nnnc2Sc2ccncc2)cc1,i
CC1=NN(c2ccccc2)C(=O)/C1=C\c1ccc(C(C)(C)C)cc1,40
COc1cc(CO)cc(Br)c1OCC(=O)O,i
O=C1C=C(N2CCCCC2)c2ccccc2C1=O,80
CSc1ccc2c3c(cccc13)C(=O)N(c1cccc(S(=O)(=O)O)c1)C2=O,i
O=C1c2ccccc2C(=O)N1CCOCCOCCOCCN1C(=O)c2ccccc2C1=O,i
CC1=C(SCc2ccccc2)C(=O)c2ccccc2C1=O,37.4
CN=C1CC=CC=C(C(=O)/C=C/c2c(Cl)cccc2Cl)C1=O,i
CC1=NN(c2ccc(C)cc2)C(=O)/C1=C\c1ccc(OC(C)C)cc1,i
CC(C)(C)C1CCc2c(sc(N3C(=O)C=CC3=O)c2C#N)C1 (stereo not given),i
